Screening results as filed in PubChem BioAssay.
ClpP mod: qHTS Assay for Activators of ClpP. ATP-dependent Clp protease proteolytic subunit (Bacillus subtilis (strain 168)), P80244. purified B. subtilis ClpP, FRET peptide cleavage, 20 min. Potency, µM (doses to about 57.5 µM), for inactives: top-dose activity change, negative = active. 340,000 tested, 1.9% active. AID 651965, 2013; active means well fitted falling curve with a large enough effect; inconclusive means small, poorly fitted or top-dose-only effect; inactive means no such curve, though single readings can be large or run the other way; further: potency means the concentration at half of the fitted maximal effect; the source files actives as falling curves though it sought activators and does not explain the sign; nearly all actives have a fitted effect of over 65% in size
Target sequence (P80244 whole entry, looked up): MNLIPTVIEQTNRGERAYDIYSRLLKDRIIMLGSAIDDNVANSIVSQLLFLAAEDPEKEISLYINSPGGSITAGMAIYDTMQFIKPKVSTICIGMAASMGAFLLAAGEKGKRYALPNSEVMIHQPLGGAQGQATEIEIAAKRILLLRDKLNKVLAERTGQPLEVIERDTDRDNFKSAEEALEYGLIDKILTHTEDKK
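FRET quenching reversal measured ClpP activation: 10 microg/mL B. subtilis ClpP at pH 8 with the FRET-FV decapeptide, read at 430 nm after 320 nm excitation. The 20-min minus 0-min signal was scaled between DMSO/no-enzyme wells and ADEP (5.8 microM final).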
GLP-1R agonist: agonists of human GLP-1 receptor | HEK293 GLP-1R CRE-luciferase, luminescence, 4-6 h; cells express a hypersensitive GLP-1R form | Potency, µM (series often up to 45.6 µM), for the others: top-dose activation, most hits filed as activators | 380,000 tested, 0.007% active | AID 624172; further: potency means the concentration at half of the fitted maximal effect; % of control where 0% means no effect
Target sequence (P43220 whole entry, looked up): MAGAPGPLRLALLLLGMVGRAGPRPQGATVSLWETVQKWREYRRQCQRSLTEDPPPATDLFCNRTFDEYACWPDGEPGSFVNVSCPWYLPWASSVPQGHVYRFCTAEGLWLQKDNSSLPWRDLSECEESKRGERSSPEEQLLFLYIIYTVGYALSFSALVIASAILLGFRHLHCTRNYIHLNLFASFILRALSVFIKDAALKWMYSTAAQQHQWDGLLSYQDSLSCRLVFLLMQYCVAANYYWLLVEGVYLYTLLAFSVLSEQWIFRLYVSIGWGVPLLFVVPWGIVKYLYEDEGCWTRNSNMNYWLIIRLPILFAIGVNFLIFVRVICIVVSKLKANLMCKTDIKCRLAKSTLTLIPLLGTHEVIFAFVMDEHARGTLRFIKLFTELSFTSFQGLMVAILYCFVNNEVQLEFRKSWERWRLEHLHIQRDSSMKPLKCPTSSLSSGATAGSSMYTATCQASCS
LDHA inh: LDHA (human) enzyme inhibition; P00338; purified LDHA, NADH/diaphorase-resazurin fluorescence; hits give low values; activity change, % (values are at about 110 or 230 µM); 480,000 tested, 0.15% active; AID 1347041; in the data active means activity change below about -30%; inconclusive means mostly about -25% to -30%;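 further: plate controls were DMSO wells for no effect and wells without enzyme for full effect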
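Human LDH5 at 2 nM final in Tris HCl pH 7.4 with 0.06 mM NADH and 0.2 mM pyruvate, reacted 5 minutes at room temperature. Remaining NADH coupled via diaphorase/resazurin; resorufin fluorescence read at 0 and 20 minutes, normalized to enzyme-free and DMSO wells.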
HEK293 tox: cytotoxicity in counter-screen for GLP-1R inverse agonists. HEK293 cAMP-luciferase reporter cells, luminescence, 24 h. Potency, µM (doses to about 38.3 µM), inactives show at the top dose activity change, negative = inhibition, most hits filed as inhibitors. 410,000 tested, 0.13% active. AID 624418;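 further: loss of luciferase light is scored as toxicity; potency means the concentration at half of the fitted maximal effect; on the % scale 0 is the no-effect control and ±100 the full control effect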
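To flag toxic compounds, the library was rerun on cells for 24 hr at 37 deg C and 5% CO2. Viability-linked luminescence was captured 12 min after adding luciferase detection reagent.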
p53 reactivation: re-activators of mutant p53. 320,000 tested, 0.063% active. H1299 p53-A138V BP100-luciferase reporter, luminescence, 24 h. Potency, µM (titrated, usually from 92.2 µM), for the others: top-dose activity change, positive = activation, actives largely listed as activators. AID 504706; further: potency means the concentration at half of the fitted maximal effect; % of control where 0% means no effect; nearly all actives have a fitted effect of over 45% in size
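p53-null H1299 cells stably carrying temperature-sensitive p53-A138V and a BP100-luciferase reporter were pinned with compounds (4-point, 1:5 series) and held 24 hrs at 37 deg C. Luminescence was read 10 min after detection reagent.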
GLP1R inv ag: inverse agonists of human GLP-1 receptor; P43220; HEK293 GLP-1R CRE-luciferase, luminescence, 24 h; GLP-1R form is constitutively active; Potency, µM (titrated, usually from 38.3 µM), inactives show at the top dose activity change, negative = inhibition, actives largely listed as inhibitors; 410,000 tested, 1.6% active; AID 624417; further: potency means the concentration at half of the fitted maximal effect; on the % scale 0 is the no-effect control and ±100 the full control effect; nearly all actives have a fitted effect of over 55% in size
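Inverse agonism was detected as reduced cAMP-driven luciferase luminescence after 24 h compound treatment. The cells were HEK293 clones expressing constitutively active human GLP-1R with the reporter. Reporter-only and GPR119 cell lines served as counterscreen controls.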
* = called active by the depositor; [ ] = another dose, or the depositor's remark. In the library only some 2.9% were active in any assay of this set; here they are far more common. Unless noted, the call rests on the fitted dose curve; in most records, active means well fitted curve in the direction sought with a large enough effect; inconclusive means small, poorly fitted or top-dose-only effect, or another doubt; inactive means no such curve, though single readings can be large; an effect the other way counts as inactive or inconclusive.

What do the screens show for `CC(C)(C)NCC(O)CON=C1c2ccccc2-c2ccccc21` (configuration not stated)?
GLP-1R agonist: 2%; LDHA inh: -1; HEK293 tox: inconclusive; p53 reactivation: -9%; GLP1R inv ag: 4µM*

How did CC(OC(=O)c1ccccc1Br)C(=O)Nc1nc(-c2cccc([N+](=O)[O-])c2)cs1 (configuration not stated) do in these assays?
ClpP mod: 0%; GLP-1R agonist: -1%; LDHA inh: -5; HEK293 tox: 10%; p53 reactivation: 12%; GLP1R inv ag: 27%

How did NC(=S)Nc1nc2ccccc2s1 do in these assays?
GLP-1R agonist: 8%; LDHA inh: -6; HEK293 tox: inconclusive; p53 reactivation: 5%; GLP1R inv ag: 4.5µM*

How did C/C(Cl)=C\Cn1c(O)c(N=O)c2ccccc21 do in these assays?
GLP-1R agonist: 17%; LDHA inh: -6; HEK293 tox: 25%[7.66 µM]; p53 reactivation: -2%; GLP1R inv ag: 41%[7.66 µM]

Results for COc1ccccc1N1CCN(C(=O)c2cc(-c3ccc(F)cc3)[nH]c2C)CC1 ?
ClpP mod: -4%; GLP-1R agonist: 0%; LDHA inh: -4; HEK293 tox: inconclusive; p53 reactivation: -1%; GLP1R inv ag: 11µM*

What do the screens show for `CCn1c(-c2ccccc2Cl)nn(CC(=O)Nc2ccccc2OC)c1=S`?
ClpP mod: -1%; GLP-1R agonist: 1%; LDHA inh: -4; HEK293 tox: -14%; p53 reactivation: -7%; GLP1R inv ag: -18%

What do the screens show for `Cc1ccccc1NC(=S)N/N=C/c1ccccc1[N+](=O)[O-]`?
LDHA inh: -8

Results for O=C(Cn1nc(-c2ccc(Cl)cc2)ccc1=O)NCCCN1CCN(Cc2ccccc2)CC1 ?
ClpP mod: 32µM*; GLP-1R agonist: 4%; LDHA inh: -5; HEK293 tox: 5%[1.53 µM]; p53 reactivation: 9%; GLP1R inv ag: inconclusive

What do the screens show for `COCCn1c(=N)c(C(=O)NCCc2ccccc2)cc2c(=O)n3cccc(C)c3nc21`?
ClpP mod: 1.4µM*; GLP-1R agonist: -5%; LDHA inh: -8; HEK293 tox: 109%; GLP1R inv ag: 0%

Results for CN(CC(=O)Nc1cccc(F)c1)C(=O)CCCN1C(=O)c2cccc3cccc(c23)C1=O ?
ClpP mod: 14µM*; GLP-1R agonist: 3%; LDHA inh: -6; HEK293 tox: 0%; p53 reactivation: -5%; GLP1R inv ag: 1%

Results for CCOC(=O)[C@H]1[C@H]2COc3ccc(Br)cc3[C@@H]2N2C(=O)[C@H](C)NC(=O)[C@@]12C ?
ClpP mod: -3%; GLP-1R agonist: -4%; LDHA inh: -2; HEK293 tox: -18%; p53 reactivation: -4%; GLP1R inv ag: -11%

What do the screens show for `O=C1Nc2ccc(S(=O)(=O)N(CCO)CCO)c3cccc1c23`?
ClpP mod: 1%; GLP-1R agonist: -1%; LDHA inh: 0; HEK293 tox: 91%; p53 reactivation: 6%; GLP1R inv ag: 43%

How did Cc1ccc(S(=O)(=O)N2[C@@H](c3ccc(Cl)cc3)C(C(=O)O)=CC[C@H]2c2ccc(C(C)C)cc2)cc1 do in these assays?
ClpP mod: 0%; GLP-1R agonist: -3%; LDHA inh: -2; HEK293 tox: -11%; p53 reactivation: 11%; GLP1R inv ag: 6.3µM*

How did COc1ccc(-c2sc3ccc(N4CCOCC4)cc3c2C#CCO)cc1 do in these assays?
ClpP mod: -8%; GLP-1R agonist: 13%; LDHA inh: 3; HEK293 tox: -91%; p53 reactivation: 3%; GLP1R inv ag: -25%

How did COc1ccccc1-c1nn(-c2ccccc2)cc1C(=O)N1CCc2ccccc2C1 do in these assays?
ClpP mod: -7%; GLP-1R agonist: 2%; LDHA inh: -1; HEK293 tox: -5%; p53 reactivation: 1%; GLP1R inv ag: 10µM*

What do the screens show for `O=C(CBr)c1ccc(Oc2ccc(C(=O)C[n+]3cccc(Br)c3)cc2)cc1`?
ClpP mod: 1%; LDHA inh: 6

What do the screens show for `CCOC(=O)CNC(=O)Nc1nnc(-c2ccc(OCC)cc2)o1`?
ClpP mod: 6.3µM*; GLP-1R agonist: -10%; LDHA inh: 0; HEK293 tox: -11%; p53 reactivation: 2%; GLP1R inv ag: 7%

How did COc1cc(/C=C(/C#N)C(=O)NCCCc2ccccc2)ccc1OCC(=O)O do in these assays?
ClpP mod: -3%; GLP-1R agonist: -6%; LDHA inh: -34*; HEK293 tox: 9%; p53 reactivation: -4%; GLP1R inv ag: 51%

Results for CC(OC(=O)Nc1cccc(Cl)c1)C(=O)OC1CCCCC1 (configuration not stated) ?
ClpP mod: inconclusive; GLP-1R agonist: 0%; LDHA inh: -1; HEK293 tox: -4%; GLP1R inv ag: 3%

Results for CCS(=O)(=O)N1CCC(C(=O)Oc2ccccc2Br)CC1 ?
ClpP mod: 28µM*; GLP-1R agonist: -3%; LDHA inh: -1; HEK293 tox: 3%; GLP1R inv ag: 13%

What do the screens show for `O=C(Nc1ccccc1)N1CCCC(c2nc(-c3ccc(F)cc3)no2)C1` (configuration not stated)?
ClpP mod: 1%; GLP-1R agonist: 0%; LDHA inh: -8; HEK293 tox: -17%; p53 reactivation: 9%; GLP1R inv ag: inconclusive

How did CC(C)CNC(=O)c1ccccc1Oc1ccccc1 do in these assays?
ClpP mod: -3%; GLP-1R agonist: 4%; LDHA inh: -9; HEK293 tox: 36%; p53 reactivation: 1%; GLP1R inv ag: inconclusive

What do the screens show for `CCCCCC(=O)N1C[C@@H](n2cc(-c3ccc(F)cc3)nn2)[C@H](O)C[C@@H]1c1ccc(OC)cc1`?
ClpP mod: -5%; GLP-1R agonist: 1%; LDHA inh: -2; HEK293 tox: -11%; GLP1R inv ag: 11µM*

How did COc1ccccc1CNC(=O)C1(NC(=O)Nc2ccc(C)cc2)CCCCC1 do in these assays?
ClpP mod: -1%; GLP-1R agonist: -8%; LDHA inh: -22; HEK293 tox: -7%; p53 reactivation: -1%; GLP1R inv ag: 8.9µM*

What do the screens show for `COC(=O)C1=C(C(=O)OC)N2C=CC=CC2(C)C(C(=O)OC)=C1C(=O)OC` (configuration not stated)?
ClpP mod: 2.8µM*; GLP-1R agonist: -7%; LDHA inh: -3; HEK293 tox: 3%; p53 reactivation: -7%; GLP1R inv ag: 11%

How did Cc1cc(C)cc(Nc2cc(C(=O)NCCCN(Cc3ccccc3)C(C)C)c3ccccc3n2)c1 do in these assays?
ClpP mod: inconclusive; LDHA inh: 7; HEK293 tox: inconclusive; GLP1R inv ag: 5.6µM*
